From PubChem BioAssay come the findings set out here.

The target of experiment [1] is Sentrin-specific protease 8 (Homo sapiens) (UniProt Q96LD8). Description: human SENP8 peptidase blockers, hit retest – biochemical, luminescence, single concentration, confirmation (AID 488912;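 active means mean inhibition across replicates above about 50%, limit read from the data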). To be noted: Recombinant SENP8, Z-RLRGG-aminoluciferin luminescence, 60 min; at 12.5 µM; stronger effect = higher value.
Experiment [2] concerns the target Sentrin-specific protease 6 (Homo sapiens) (UniProt Q9GZR1). Description: inhibition of human SENP6 catalytic domain – biochemical, luminescence, single concentration, confirmation (AID 488915). To be noted: recombinant SENP6, Z-RLRGG-aminoluciferin luminescence; at 12.5 µM; stronger effect = higher value.
Experiment [3] deals with Sentrin-specific protease 7 (Homo sapiens) (UniProt Q9BQF6). Description: human SENP7 peptidase blockers, hit retest – biochemical, luminescence, single concentration, confirmation (AID 488917). To be noted: recombinant SENP7, Z-RLRGG-aminoluciferin luminescence, 40 min; at 12.5 µM; stronger effect = higher value.
A further experiment addresses Caspase-3 (Homo sapiens) (UniProt P42574). Description: human caspase-3 activity blockade, out-of-family – biochemical, single concentration, selectivity assay for SENP inhibitor project, confirmation (AID 488918;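 active means mean inhibition above about 50%, limit read from the data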;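 further: plate controls were enzyme with DMSO for no effect and wells without caspase-3 for full effect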). The following applies: purified caspase-3, Z-DEVD-aminoluciferin luminescence, 60 min; at 12.5 µM; stronger effect = higher value.
Experiment [4] can be described thus: Ultra-Glo luciferase signal interference – biochemical, single concentration, SENP8 reaction pre-completed, artefact control for SENP inhibitor project, confirmation (AID 488919;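 active means mean inhibition above about 50% when retested at one dose, limit read from the data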;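 further: plate controls were DMSO wells with completed reaction for no effect and substrate without enzyme for full effect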). To be noted: Pre-incubated SENP8/Z-RLRGG-aminoluciferin, luciferase luminescence interference; at 12.5 µM; stronger effect = higher value.
The target in experiment [5] is Tumor necrosis factor receptor superfamily member 10B (Homo sapiens) (UniProt O14763). Description: viability loss of caspase-8 NB7 cells with TRAIL – with/without TRAIL, luminescence panel, confirmation (AID 651596; in the data active means activity above about 50%). The following applies: NB7 neuroblastoma + caspase-8, TRAIL sensitization, NB7 Caspase-8, with TRAIL, mean of runs, at 10 µM, stronger effect = higher value.
Test in experiment [6]: as above
To be noted: NB7 neuroblastoma + caspase-8, without TRAIL, NB7 Caspase-8, without TRAIL, mean of runs, at 10 µM.

Experiment [7] in a line: apoptosome-driven caspase-3 activation blockers – biochemical, fluorescence, DEVD-Rh110, 20 µM, confirmation (AID 504614;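 active means mean inhibition of at least 40% at 20 µM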;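 further: plate controls were DMSO wells for no effect and DEVD-CHO caspase inhibitor control wells for full effect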). The following applies: reconstituted apoptosome, caspase-3 DEVD-Rh110 fluorescence; at 20 µM; stronger effect = higher value.
A short description of experiment [8]: detection-step artefacts after completed caspase reaction – biochemical, fluorescence, Rh110, 20 µM, artefact control for Apaf-1 inhibitor project, confirmation (AID 504615;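 active means signal rise of 40% or more at 20 µM, treated as a fluorescence artifact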). To be noted: quenched caspase reaction, at 20 µM, stronger effect = higher value.
Experiment [9] is described as follows: fluorescence interference of Apaf-1 inhibitor hits, dose response, artefact control for Apaf-1 inhibitor project (AID 588538; call rule not given here). The following applies: fluorescence interference counterscreen, Apaf-1 assay format. In general terms: A counterscreen serves to expose hits that act by an unwanted route or on another target.
Experiment [10] concerns the target Protein Mdm4 (Homo sapiens) + E3 ubiquitin-protein ligase Mdm2 (Homo sapiens) (UniProt O15151+Q00987). As to the kind of experiment: human Mdm2/MdmX binding disruption – cell-based, luminescence, single concentration, set 2, confirmation (AID 504601;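 active means mean inhibition of the luminescence signal across two replicates at or above 26 percent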). The following applies: SaOS-2 split-luciferase Mdm2/MdmX complementation, at 8 µM, stronger effect = higher value.

The inhibition is the drop in the measured response relative to a control, in per cent. A word on the IC50: it is the concentration that inhibits the measured activity by half.

Molecules are shown by their SMILES. This is one part of the list. Active and inactive are the calls of the source.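 How the source made its calls, unless noted: active means mean inhibition above about 50% in the one-dose retest (limit read from the data); inactive means the rest.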

Chain of Sentrin-specific protease 8 (Homo sapiens) (Q96LD8 whole entry, looked up, the tested form may be a part): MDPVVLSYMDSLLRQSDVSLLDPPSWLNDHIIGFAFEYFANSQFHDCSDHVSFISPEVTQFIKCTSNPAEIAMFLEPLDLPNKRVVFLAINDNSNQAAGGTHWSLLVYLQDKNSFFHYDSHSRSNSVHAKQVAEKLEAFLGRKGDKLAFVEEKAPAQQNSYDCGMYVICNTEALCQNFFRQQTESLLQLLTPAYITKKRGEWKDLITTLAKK
Chain of Sentrin-specific protease 7 (Homo sapiens) (Q9BQF6 706-1050 limits assumed): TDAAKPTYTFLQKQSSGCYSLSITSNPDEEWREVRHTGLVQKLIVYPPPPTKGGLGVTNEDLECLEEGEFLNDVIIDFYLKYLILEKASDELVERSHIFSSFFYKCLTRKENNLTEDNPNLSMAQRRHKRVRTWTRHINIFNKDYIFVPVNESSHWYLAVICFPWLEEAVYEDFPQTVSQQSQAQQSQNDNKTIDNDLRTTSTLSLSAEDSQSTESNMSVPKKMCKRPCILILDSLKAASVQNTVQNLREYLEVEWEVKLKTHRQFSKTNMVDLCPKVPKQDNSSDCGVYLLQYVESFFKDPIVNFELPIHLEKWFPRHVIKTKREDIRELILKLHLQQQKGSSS
Chain of Caspase-3 (Homo sapiens) (P42574 28-227 limits assumed): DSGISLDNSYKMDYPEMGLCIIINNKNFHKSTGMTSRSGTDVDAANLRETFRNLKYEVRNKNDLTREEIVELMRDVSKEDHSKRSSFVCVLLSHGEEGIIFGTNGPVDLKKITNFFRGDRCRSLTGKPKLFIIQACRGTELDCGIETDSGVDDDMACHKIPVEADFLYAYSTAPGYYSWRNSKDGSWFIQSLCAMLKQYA
Chain of Tumor necrosis factor receptor superfamily member 10B (Homo sapiens) (O14763 whole entry, looked up): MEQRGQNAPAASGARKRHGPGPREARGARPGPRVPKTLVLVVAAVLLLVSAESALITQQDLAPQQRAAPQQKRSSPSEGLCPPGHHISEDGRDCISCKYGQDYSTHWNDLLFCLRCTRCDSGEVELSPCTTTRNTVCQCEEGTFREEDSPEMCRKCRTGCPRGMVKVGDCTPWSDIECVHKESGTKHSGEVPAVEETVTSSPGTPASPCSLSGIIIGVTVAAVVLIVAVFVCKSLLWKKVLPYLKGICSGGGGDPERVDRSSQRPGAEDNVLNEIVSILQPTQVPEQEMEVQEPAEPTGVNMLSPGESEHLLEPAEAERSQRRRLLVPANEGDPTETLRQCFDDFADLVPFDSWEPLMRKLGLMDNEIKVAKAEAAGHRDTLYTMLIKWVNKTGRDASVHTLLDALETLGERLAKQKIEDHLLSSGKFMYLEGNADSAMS
Chain of Sentrin-specific protease 6 (Homo sapiens) (Q9GZR1 628-1112 limits assumed): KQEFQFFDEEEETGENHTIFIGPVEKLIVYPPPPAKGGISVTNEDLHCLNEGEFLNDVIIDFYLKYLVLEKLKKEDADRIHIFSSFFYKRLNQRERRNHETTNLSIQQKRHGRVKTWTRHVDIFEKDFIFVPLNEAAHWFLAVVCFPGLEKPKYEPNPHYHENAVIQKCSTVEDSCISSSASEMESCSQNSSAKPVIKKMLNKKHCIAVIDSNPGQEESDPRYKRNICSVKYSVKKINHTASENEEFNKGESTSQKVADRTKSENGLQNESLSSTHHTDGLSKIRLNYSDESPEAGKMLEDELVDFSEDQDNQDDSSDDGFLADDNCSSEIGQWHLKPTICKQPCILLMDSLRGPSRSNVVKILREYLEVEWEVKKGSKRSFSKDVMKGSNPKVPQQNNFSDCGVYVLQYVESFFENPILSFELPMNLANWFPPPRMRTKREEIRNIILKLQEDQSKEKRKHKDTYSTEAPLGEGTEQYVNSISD
Chain of Protein Mdm4 (Homo sapiens) + E3 ubiquitin-protein ligase Mdm2 (Homo sapiens) (O15151 whole entry, looked up): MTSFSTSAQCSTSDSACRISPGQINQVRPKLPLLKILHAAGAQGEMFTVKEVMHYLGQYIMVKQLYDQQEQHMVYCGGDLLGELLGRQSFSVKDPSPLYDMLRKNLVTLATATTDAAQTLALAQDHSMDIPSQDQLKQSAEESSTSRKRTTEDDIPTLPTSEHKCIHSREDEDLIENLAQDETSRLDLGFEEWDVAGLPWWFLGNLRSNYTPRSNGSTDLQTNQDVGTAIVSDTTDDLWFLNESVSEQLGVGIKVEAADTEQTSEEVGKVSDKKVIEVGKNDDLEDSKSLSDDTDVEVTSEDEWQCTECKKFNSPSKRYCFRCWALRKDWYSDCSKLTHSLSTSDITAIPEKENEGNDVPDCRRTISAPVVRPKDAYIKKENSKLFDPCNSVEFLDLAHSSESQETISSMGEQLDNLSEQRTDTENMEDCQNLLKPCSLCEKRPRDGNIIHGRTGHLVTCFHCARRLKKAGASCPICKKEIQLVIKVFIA
Chain of Protein Mdm4 (Homo sapiens) + E3 ubiquitin-protein ligase Mdm2 (Homo sapiens) (Q00987 whole entry, looked up): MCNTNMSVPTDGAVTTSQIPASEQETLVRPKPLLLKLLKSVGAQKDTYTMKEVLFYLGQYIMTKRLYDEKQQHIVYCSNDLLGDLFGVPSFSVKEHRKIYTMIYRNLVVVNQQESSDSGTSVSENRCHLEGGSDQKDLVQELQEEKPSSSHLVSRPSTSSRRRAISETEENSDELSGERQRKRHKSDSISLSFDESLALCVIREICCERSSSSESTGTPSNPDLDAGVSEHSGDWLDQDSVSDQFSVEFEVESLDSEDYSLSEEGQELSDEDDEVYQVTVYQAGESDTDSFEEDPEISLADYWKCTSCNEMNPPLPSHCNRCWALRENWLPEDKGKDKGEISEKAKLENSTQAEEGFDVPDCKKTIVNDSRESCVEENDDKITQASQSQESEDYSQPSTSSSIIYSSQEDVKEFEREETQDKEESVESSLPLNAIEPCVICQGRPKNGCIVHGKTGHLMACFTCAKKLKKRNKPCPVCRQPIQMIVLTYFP

Turning to `CCOc1ccc(-c2nnc(-c3ccco3)o2)cc1`, the inhibition in [1] was 5.3% (inactive); in experiment [2], 72.1% (active); in [3] it was 79% (active); with Caspase-3 (Homo sapiens) it was 73.8% (active); in experiment [4], 15.9% (inactive). Moreover, the results for the activity in experiment [5] and in [6] were 52.5% and 56.5%, respectively.

In the case of `CC(=O)N(C1=C(Cl)C(=O)c2ccccc2C1=O)c1ccc(C(=O)O)cc1`, the inhibition is 81.7% (active) in experiment [1]; 91% (active) in [2]; 55.3% (active) in experiment [3]; 6.3% (inactive) in the experiment with Caspase-3 (Homo sapiens); 4% (inactive) in experiment [4]; 95% (active) in experiment [7]. For the same compound, the activation (fluorescence interference) in experiment [8] was 9.87% (inactive). Besides, the IC50 in experiment [9] was > 100 µM (inactive).

As to `Cc1oc2c(c1C(=O)N1CCOCC1)C(=O)c1ccccc1C2=O`, the inhibition in [1] is 27.7% (inactive); in experiment [2], 61% (active); in experiment [3], 6% (inactive); with Caspase-3 (Homo sapiens), 87.5% (active); in [4], -2.3% (inactive); in experiment [7], 52.9% (active). Also, the activation (fluorescence interference) in [8] is 8.76% (inactive). Also, the IC50 in [9] was > 100 µM (inactive).

In the case of `C(=N\Nc1ccc2ccccc2n1)/c1ccc2c(c1)OCO2`, the inhibition is 97.7% (active) in [1]; 98.3% (active) in [2]; 102% (active) in experiment [3]; 93.2% (active) with Caspase-3 (Homo sapiens); 71.3% (active) in [4]. The activity in experiment [5] was 51.5%; in [6], 31.6%.

Turning to `CCOC(=O)c1ccc(Nc2cc3ccccc3c(=O)[nH]2)cc1`, the inhibition in experiment [1] was 28.7% (inactive); in experiment [2], 63.5% (active); in experiment [3], 31.6% (inactive); with Caspase-3 (Homo sapiens), 9.8% (inactive); in experiment [4], -2.7% (inactive); in experiment [7] it was 62.4% (active). Moreover, the activation (fluorescence interference) in experiment [8] is 11.7% (inactive). Also, the IC50 in [9] is > 100 µM (inactive).

Turning to `CCOC(=O)c1c(-c2cccc(C)c2)csc1NC(=O)c1c(-c2ccccc2)noc1C`, in experiment [10], the inhibition was 101% (active).

For the compound `O=C(Nc1ccccc1)c1ccc2c(c1)OCCCO2`, the inhibition was 78.5% (active) in [1]; 77.7% (active) in [2]; 94.2% (active) in [3]; 90% (active) in the experiment with Caspase-3 (Homo sapiens); 81.9% (active) in [4]. Also, the activity in experiment [5] and in [6] was 79.9% in each case.

For `CCOc1cc(N2CCOCC2)c(OCC)cc1NC(=O)COc1cccc2cccnc12`, the inhibition in [10] was 92.7% (active).

In the case of `COc1ccc(-c2cn3ccsc3n2)cc1`, the inhibition in experiment [1] is 55.5% (active); in experiment [2], 51.2% (active); in experiment [3], 81.3% (active); with Caspase-3 (Homo sapiens), 74.4% (active); in experiment [4], 56.3% (active). For the same compound, the activity in experiment [5] was 64.2%; in experiment [6], 54.6%.
